Drawing on PubChem BioAssay (NCATS), this text covers Potency for twelve compounds.

Results filed as inconclusive are left out. Calls of active or inactive are those of the source. The call rests on the fitted dose curve; in most records, active means well fitted cell-killing curve with a large enough effect; inconclusive means small, poorly fitted or top-dose-only effect, or effect the other way; inactive means no such curve, though single readings can be large or run the other way.
Potency means the concentration at half of the fitted maximal effect.

A short description of the experiment: Viability qHTS for spleen associated tyrosine kinase inhibitor (SYKi) drug resistant MV4-11 cells (AID 1963824). Further: nearly all actives have a fitted effect of over 35% in size. Conditions: SYKi-resistant MV4-11 viability, CellTiter-Glo, 72 h; series mostly up to 45 µM. In a few lines:
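CellTiter-Glo luminescence, read 10 min after reagent addition, reports viability after a 72 hr compound exposure. Cells are an MV4-11 line made resistant to SYK inhibition, seeded at 500 per well onto compound-containing plates.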
With `CC(=O)c1ccc(O[C@@H]2O[C@H](CO)[C@@H](O)[C@H](O)[C@H]2O)cc1`, the Potency result was “inactive”.

`COc1cc(F)c(F)c(Nc2ccc(I)cc2F)c1NS(=O)(=O)C1(CC(O)CO)CC1` (configuration not stated): the Potency is 0.58 µM (active).

`CN1[C@@H]2CC[C@H]1CC(OC(=O)C(CO)c1ccccc1)C2` (some centres not stated): the Potency result is “inactive”.

For `O=C(O)CCc1nccc2c1[nH]c1ccccc12`, the Potency is 23.1 µM (active).

Turning to `C[C@@H]1O[C@@H](O[C@H]2CC[C@@]3(C)C(CC[C@]4(C)C3CC=C3[C@@H]5CC(C)(C)CC[C@]5(C(=O)O[C@@H]5O[C@H](CO)[C@@H](O)[C@H](O)[C@H]5O)CC[C@]34C)[C@]2(C)CO)[C@H](O)[C@H](O[C@@H]2O[C@H](CO)[C@@H](O)[C@H](O)[C@H]2O)[C@H]1O` (some centres not stated), the Potency was 3.9 µM (active).

Take `Cc1ccc(CNc2ncnc3ccc(-c4ccc(CO)o4)cc23)o1`: the Potency was 5.17 µM (active).

For `CC(C)(C)c1ccc(-c2nc3ccccc3[nH]2)cc1`, the Potency was 3.99 µM (active).

Turning to `COC(=O)N[C@H](C(=O)N1[C@@H]2CC[C@@H](C2)[C@H]1c1nc2ccc(-c3ccc4c(c3)C(F)(F)c3cc(-c5cnc([C@@H]6CCC7(CC7)N6C(=O)[C@@H](NC(=O)OC)C(C)C)[nH]5)ccc3-4)cc2[nH]1)C(C)C`, the Potency was 3.99 µM (active).

On to `O=S(=O)(/N=C/c1c(O)ccc2ccccc12)c1cccs1`, for which the Potency entry is “inactive”.

`C/C(=N\NC(=S)N1CCC1)c1ccccn1`: the Potency is 0.0074 µM (active).

`N=C1N=C(N)c2cc3ccccc3cc21`: the Potency was 38.6 µM (active).

`CC(=O)OC1CC(O)(C(C)C)C2C(OC(=O)c3ccc(O)cc3)C=C(C)C(=O)CC12C` (configuration not stated): the Potency is 11.2 µM (active).
